Inconclusive results are not listed. Activity calls are given as the source filed them. Rule for the calls: active = hit-call score of the fitted dose curve at least 0.9, where 1 is the maximum; inconclusive = response in the unintended direction; inactive = score below 0.9.

The target of this test is human SGK1 AGC Kinase, SGK1 (gene 6446) (UniProt O00141). Put plainly: ERF_FR_ENZ_hSGK1: Eurofins (ERF) Enzymatic Radiometric [Km ATP] KinaseProfiler LeadHunter Assay for human SGK1 AGC Kinase. How it is done: ERF_FR_ENZ_hSGK1 is a biochemical, single-readout assay that uses extracted gene-proteins in a cell-free assay. Measurements were taken 0.5 hour after chemical dosing in a 96-well plate. See SGK1 Human AGC Kinase Enzymatic LANCE Assay [Km ATP], Cerep.ERF_FR_ENZ_hSGK1 is an assay component calculated from the ERF_FR_ENZ_hSGK1 assay. It is designed to measure enzyme activity using a type of enzyme reporter as detected by fluorescence intensity with LANCE technology.Data from the assay component ERF_FR_ENZ_hSGK1 was analyzed at the assay endpoint, ERF_FR_ENZ_hSGK1, in the positive analysis fitting direction relative to DMSO as the negative control and baseline of activity. Using a type of enzyme reporter, loss-of-signal activity can be used to understand changes in enzymatic activity as they relate to gene SGK1. To generalize the intended target to other relatable targets, this assay endpoint is annotated to the kinase intended target family, where the subfamily is serine/threonine kinase.
Sequence of human SGK1 AGC Kinase, SGK1 (gene 6446) (O00141 whole entry, looked up): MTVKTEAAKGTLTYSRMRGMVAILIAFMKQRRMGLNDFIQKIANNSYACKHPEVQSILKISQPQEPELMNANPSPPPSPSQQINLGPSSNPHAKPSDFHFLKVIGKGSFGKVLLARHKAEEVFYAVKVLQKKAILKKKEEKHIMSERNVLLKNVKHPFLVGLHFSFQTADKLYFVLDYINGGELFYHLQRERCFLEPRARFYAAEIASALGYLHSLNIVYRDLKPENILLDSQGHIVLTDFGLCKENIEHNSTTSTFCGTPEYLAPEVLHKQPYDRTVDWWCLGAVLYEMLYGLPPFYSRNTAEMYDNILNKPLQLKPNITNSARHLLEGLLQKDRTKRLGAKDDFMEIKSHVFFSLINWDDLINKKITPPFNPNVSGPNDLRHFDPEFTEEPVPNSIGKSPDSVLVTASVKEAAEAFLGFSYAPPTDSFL
SGK (h) is incubated with 8 mM MOPS pH 7.0, 0.2 mM EDTA, 30 uM […], 10 mM MgAcetate and [g- 33P]-ATP (specific activity and concentration as required). The reaction is initiated by the addition of the Mg/ATP mix. After incubation for 40 minutes at room temperature, the reaction is stopped by the addition of phosphoric acid to a concentration of 0.5%. […]
Consider `O=C(/C=C/c1ccc(O)cc1)CC(=O)/C=C/c1ccc(O)cc1`, for which the compound was classed as inactive.

The values above are taken from PubChem BioAssay AID2284132 (EPA ToxCast).
